# GPT2 inh = GPT2 alanine aminotransferase inhibition; Potency, µM (doses to about 57.7 µM), inactives show at the top dose activity change, negative = inhibition, usual class: inhibitors; Q8TD30; AID 1671188; 100,000 compounds, 0.25% hits; Recombinant GPT2, coupled pyruvate oxidase/HRP Amplex Red fluorescence; note: nearly all actives have a fitted effect of over 60% in size
# Target sequence (Q8TD30 whole entry, looked up): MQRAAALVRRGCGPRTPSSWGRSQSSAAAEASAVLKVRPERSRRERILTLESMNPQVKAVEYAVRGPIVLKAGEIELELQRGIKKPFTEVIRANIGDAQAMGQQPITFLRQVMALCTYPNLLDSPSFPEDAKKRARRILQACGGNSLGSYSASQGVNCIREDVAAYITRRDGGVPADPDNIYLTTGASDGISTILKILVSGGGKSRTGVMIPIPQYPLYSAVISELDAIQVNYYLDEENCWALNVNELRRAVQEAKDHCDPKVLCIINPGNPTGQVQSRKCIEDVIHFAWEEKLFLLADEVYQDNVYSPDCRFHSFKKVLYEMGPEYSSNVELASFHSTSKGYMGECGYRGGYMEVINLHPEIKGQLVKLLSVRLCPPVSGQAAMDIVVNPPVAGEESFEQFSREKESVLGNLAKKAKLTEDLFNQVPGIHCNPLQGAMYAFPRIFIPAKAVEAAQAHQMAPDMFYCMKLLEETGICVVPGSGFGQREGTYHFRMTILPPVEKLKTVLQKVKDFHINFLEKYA
#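 Inhibition is scored from Amplex Red fluorescence generated when pyruvate oxidase and HRP act on pyruvate released by GPT2. Reactions contain 10ng/uL enzyme, 250uM a-KG and 2mM L-alanine and run 30 min at room temperature.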
# Luciferase inh = inhibitors of firefly (Photinus pyralis) luciferase; purified P. pyralis luciferase, luminescence, biochemical; Potency, µM (highest dose often 115 µM), hits mostly inhibitors; 76,000 compounds, 2.5% hits; AID 1347043; note: nearly all actives have a fitted effect of over 65% in size
#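 Biochemical qHTS: compound (6-point titration) added to 10uM D-luciferin plus 10uM ATP in Tris acetate pH 7.5 buffer with Mg, Tween-20 and BSA, then purified enzyme at 10nM; light output imaged.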
# NIH3T3 tox = kills NIH 3T3 cells; NIH 3T3 viability, CellTiter-Glo ATP luminescence, 48-72 h; Potency, µM (highest dose often 96.7 µM), without a hit: at the highest dose activity change, negative = cytotoxicity, hits mostly inhibitors; 94,000 compounds, 4.3% hits; note: nearly all actives have a fitted effect of over 55% in size
#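 Cells were seeded at 400 per well, treated with pin-transferred compound, and kept 48 or 72 hr at 37 °C before CellTiter-Glo addition and luminescence imaging of cellular ATP.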
# hNpr1 antagonist = human Npr1 receptor antagonism | P16066 | 76,000 compounds, 1.6% hits | Potency, µM (series often up to 46.3 µM), for the others: at the highest dose activity change, negative = inhibition, most hits filed as inhibitors | HEK293 hNpr1 GloSensor cGMP, ANP-stimulated luminescence; calls by dose curve; note: nearly all actives have a fitted effect of over 60% in size
#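 HEK293 cells stably expressing human Npr1 and cGMP GloSensor pGS-40F, loaded 2 h with 2% GloSensor reagent, given compound 30 min at room temperature. Luminescence read before and 20 min after 0.1 nM hNppA.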
# HEK cytotox = cytotoxic compounds in HEK 293 cells | HEK 293 viability, ATP luminescence (CellTiter-Glo), 48-72 h | Potency, µM (series often up to 115 µM), without a hit: at the highest dose activity change, negative = cytotoxicity, most hits filed as inhibitors | 94,000 compounds, 6.6% hits | AID 1345083; note: nearly all actives have a fitted effect of over 60% in size
#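 qHTS cytotoxicity; HEK 293, 250 cells/well; compound pinned; 48 or 72 hr, 37 degree Celsius, 5% CO2, 95% humidity; CellTiter-Glo, 10 min RT; luminescence (ATP).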
# Numbers without * were called inactive; i = inactive; ? = inconclusive; · = no result shown; [ ] = another dose, or the depositor's remark. Most compounds without a hit are left out; they make up all but 10% or so of the library. Unless noted, calls come from the whole dose curve; as a rule, active = well fitted curve in the direction sought with a large enough effect; inconclusive = small, poorly fitted or top-dose-only effect, or another doubt; inactive = no such curve, though single readings can be large; an effect the other way counts as inactive or inconclusive. % is set by controls: 0 for no effect and ±100 for the full control effect; potency is the fitted concentration of half-maximal effect.
SMILES,GPT2 inh,Luciferase inh,NIH3T3 tox,hNpr1 antagonist,HEK cytotox
Cc1noc(C)c1[S+](=O)([O-])N1CCN(Cc2ccccc2-c2ccccc2F)CC1,i,·,?,·,?
CS(=O)(=O)c1ccc(OCC2(CNCc3cccc(C(F)(F)F)c3)C[C@@H](O)[C@@H](O)C2)cc1 (some centres undefined),4%,i,?,-4%,79µM*
COCCCNC(=O)c1cc2c(=O)[nH]c(-c3ccccc3)cn2n1,4%,i,-25%,-1%,?
CN(C)c1ccc(C(=O)N2CCC(n3cc(-c4nc(-c5ccccc5)no4)nn3)C2)cc1 (centres undefined),i,?,?,0%,45µM*
CC(C)C(=O)N1CCC(Cc2noc(-c3ccccc3)n2)C1 (centres undefined),i,?,-24%,-18%,-28%
COc1ccc(NC(=O)N2C[C@@H]3C[C@H](C2)c2ccc(NS(=O)(=O)c4ccc(NC(C)=O)cc4)c(=O)n2C3)cc1,-5%,i,-2%,3%,4%
COc1ccccc1Nc1ccnc(N2CCCC(C(=O)N3CCC(C#N)CC3)C2)n1 (centres undefined),i,·,?,·,?
CC(C)(C)NC(=O)C[C@@H]1CCNC[C@@H]1Cc1cc(-c2ccc(C(C)(C)C)cc2)on1,-2%[88.5 µM],i,22µM*,-11%[70.6 µM],13µM*
COc1ccc(-c2cnc(Nc3ccc(CN4CCN(C)CC4)cc3)c3c2CCO3)cn1,i,?,28µM*,-15%[70.6 µM],?
Cc1ccc(-c2cc3c(nc2-c2ccccc2)nc(C(=O)NCCN(C)C)n3C)cc1,?,i,11µM*,3%[70.6 µM],40µM*
COc1ccc(C(=O)N2CCCN(C)c3ccccc32)c(OC)c1,?,i,?,-22%,?
COCC1CN(C2CCC2)CC12CCN(C(=O)c1ccc(F)c(F)c1)CC2 (centres undefined),2%,i,?,-21%,?
CCN(C)C(=O)C(C)N1CCc2onc(-c3ccc(-c4ccccc4)cc3)c2C1 (centres undefined),?,20µM*,?,?,?
CC(C)c1nccn1C1CN(C(=O)COc2ccccc2)C1,i,·,?,·,-26%
c1cc(-c2cc(-c3cn[nH]c3)cn3cncc23)ccn1,?,i,28µM*,1%[70.6 µM],35µM*
COc1ccccc1CNC(=O)C1CCN(C(=O)c2nnn3c2COC(c2ccc(C)cc2)C3)CC1 (centres undefined),i,18µM*,-18%,-2%,-18%
c1csc(CN2Cc3[nH]cnc3C[C@H]2c2nc(-c3ccc4ccccc4c3)no2)c1,2%[88.5 µM],i,?,-24%[70.6 µM],50µM*
COc1ccc(C(=O)N2CCOCC3(CN(Cc4ccccc4)C3)C2)cc1,-14%[88.5 µM],i,?,2%[70.6 µM],10µM*
CC1CCN(CC2CCCN(C(=O)Nc3ccccc3F)CC2)CC1 (centres undefined),i,i,?,1%,?
CCOC(=O)C1CCN(C(=O)c2ccc3oc(-c4cccnc4)nc3c2)CC1,2%,·,0%,·,0%
CC1(C(=O)N2CCN(c3ccccn3)CC2)CCc2cnc(Nc3ccccc3)nc21 (centres undefined),3%[88.5 µM],i,?,-17%[70.6 µM],112µM*
COC(=O)CC(NC(=O)Nc1cccn2nc(C)nc12)c1ccccc1 (centres undefined),-1%,i,-11%,-9%,-11%
COc1ccc(Nc2ccnc(N3CCC(C(=O)NCC(F)F)CC3)n2)cc1,1%,·,?,·,?
Cc1nn(-c2ccccc2)c2c1C(C)N(CC1CN(C(=O)c3ccc(Cl)cc3)C1)C2=O (centres undefined),·,·,35µM*,·,?
COc1ccc(-c2cc(C[C@H]3CNCC[C@H]3CC(=O)NCc3ccccc3)no2)cc1,2%[88.5 µM],i,112µM*,-19%[70.6 µM],89µM*
SMILES,GPT2 inh,Luciferase inh,NIH3T3 tox,hNpr1 antagonist,HEK cytotox
COC1CCCN(C(=O)c2cc(-c3ccc(F)cc3)cc3ncn(C)c23)C1 (centres undefined),-14%[88.5 µM],25µM*,-26%[138 µM],1%[70.6 µM],?
COc1cc(CN2CC[C@H](c3nc4ccccc4o3)C2)cc(OC)c1OC,-2%[88.5 µM],i,?,-23%[70.6 µM],71µM*
Cc1nn(-c2ccccc2)c2c1C(C1CC1)N(C1CN(C(=O)c3ccccc3Cl)C1)C2=O (centres undefined),·,·,13µM*,·,?
O=C1CCN(S(=O)(=O)c2cccc(F)c2)CCCC(c2nc(-c3cccnc3)no2)CCN1 (centres undefined),-4%,i,-6%,1%,-9%
O=C(CCn1cncn1)N1CCOc2c(O)cc(-c3cccc(Cl)c3)cc2C1,i,i,?,7%,?
COc1ccc(CC2(CO)CCN(c3nccc(N)n3)CC2)cc1,-3%,i,-34%,3%,?
CN(C(=O)Cc1ccc(F)cc1)C1CCc2ccccc21 (centres undefined),i,i,?,0%[70.6 µM],?
CN(C)c1cccc(-c2cc(-c3cn[nH]c3)c3cncn3c2)c1,i,?,14µM*,-12%[70.6 µM],?
O=C(c1nc(-c2ccc(Cl)cc2)c2ccccn12)N1CCCC1,i,45µM*,?,0%[70.6 µM],?
COc1cccc(N2CCN(c3nc(C(=O)NCc4ccco4)cs3)CC2)c1,-22%,i,?,-9%,45µM*
O=C(C1CC1)N1CCC(Cc2noc(-c3ccccc3)n2)C1 (centres undefined),-5%,i,?,-5%,-30%
CC(C)C(=O)NC1CCN(c2ccc3nnc(-c4ccccc4)n3n2)C1 (centres undefined),·,·,-18%,·,-20%
O=C(NCC1CCCCC1)c1nc2sccn2c1-c1ccc(F)cc1,i,·,?,·,-28%
CC1(CNc2ccccc2)COc2ccc(C(=O)NCCOc3ccccc3)cc2N1 (centres undefined),0%[88.5 µM],?,32µM*,?,40µM*
Cc1cc(C)cc(-c2ccc(CN3CCCC(NC(=O)c4cccnc4)C3)cc2)c1 (centres undefined),-20%,·,20µM*,·,20µM*
O=C(c1cccc(Cl)c1)N1CCC(Cc2nc(-c3cnccn3)no2)CC1,-2%,i,?,-2%,-11%
